# Reference: PubChem BioAssay (Tox21)
# Inconclusive results are not listed. A call without a number means that no potency is given here. The source made the active and inactive calls. Calls follow the shape of the dose curve; as a rule, active = well fitted cell-killing curve with a large enough effect in the repeat runs; inconclusive = weak or mixed curves, or effect the other way; inactive = flat fitted curve, though single readings scatter. Positions of bridges follow the written chain, without caps; N, C: chain ends. Non-standard residues stand in square brackets, D forms with d. Residues, ends and D or L forms follow the SMILES beside them. *: point of attachment. X2 = CC[C@H](C)CCCCC(=O)*; Dab = NCC[C@H](N)C(=O)O
# Assay: qHTS assay to identify small molecule that activate the aryl hydrocarbon receptor (AhR) signaling pathway - cell viability counter screen (AID 743086); also: nearly all actives have a fitted effect of over 45% in size
# Conditions: HepG2-AhR-luc viability, CellTiter-Fluor, 24 h; series mostly up to 70.3 µM
# How it was run: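 HepG2-AhR-luc (HG2L7.5c1) cells, 4000/well, treated 24 h at 37 C with compound; viability measured as CellTiter-Fluor fluorescence after 30 min in the same wells as the luciferase read.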
# Potency is read from the fitted curve at half-maximal effect.
row,Structure (SMILES),Potency
1,O=C(O)c1cccc(/C=C2/C[C@@H]3[C@@H](/C=C/[C@@H](O)C4CCCCC4)[C@H](O)C[C@@H]3O2)c1,inactive
2,CC1(C)S[C@@H]2[C@H](NC(=O)[C@H](N)c3ccccc3)C(=O)N2[C@H]1C(=O)OCOC(=O)[C@@H]1N2C(=O)C[C@H]2S(=O)(=O)C1(C)C,inactive
3,NCCC(=O)[N-][C@@H](Cc1cnc[nH]1)C(=O)O.[Zn],inactive
4,CNc1cc(OC)c(C(=O)N[C@H]2CCN(Cc3ccccc3)[C@H]2C)cc1Cl,inactive
5,C#CCOc1ccc2c(C)cc(=O)oc2c1,inactive
6,OC[C@H]1O[C@@H](n2cnc3c2NC=NC[C@H]3O)C[C@@H]1O,inactive
7,O=P(O)(O)OC(CO)CO,inactive
8,CCCCCCCCCCCCCCCC(=O)O[C@@H]1[C@@H](O)[C@@H](O)[C@@H]([C@H](NC(=O)[C@@H]2C[C@@H](CCC)CN2C)[C@H](C)Cl)O[C@@H]1SC,inactive
9,CC(=O)O[C@H]1C[C@@]2(C)[C@@H](C[C@@H](O)[C@H]3[C@@]4(C)CC[C@@H](O)[C@@H](C)[C@@H]4CC[C@@]32C)/C1=C(\CCC=C(C)C)C(=O)O,inactive
10,CC1=C[C@H](O)CC(C)(C)[C@H]1/C=C/C(C)=C/C=C/C(C)=C/C=C/C=C(C)/C=C/C=C(C)/C=C/C1=C(C)C[C@@H](O)CC1(C)C,inactive
11,C[C@H](CSC(=O)c1ccccc1)C(=O)N1C[C@@H](Sc2ccccc2)C[C@H]1C(=O)O,inactive
12,O=S(O)CNc1ccc(S(=O)(=O)c2ccc(NCS(=O)O)cc2)cc1,inactive
13,CC(=O)O[C@H]1C[C@@H]2CC[C@@H]3[C@H](CC[C@@]4(C)[C@H]3C[C@H](N3CC[N+](C)(C)CC3)[C@@H]4OC(C)=O)[C@@]2(C)C[C@@H]1N1CC[N+](C)(C)CC1,inactive
14,O=C1O[C@H]2[C@H](O)[C@@H]1OC(O)[C@H]2O (some centres undefined),inactive
15,CC(=O)Nc1ccc(NC(=S)NC(=O)c2ccc(C(C)(C)C)cc2)cc1,inactive
16,CCSc1ccc2c(c1)N(CCCN1CCN(C)CC1)c1ccccc1S2,inactive
17,CC[C@H]1OC(=O)[C@H](C)[C@@H](O[C@H]2C[C@@](C)(OC)[C@@H](O)[C@H](C)O2)[C@H](C)[C@@H](O[C@@H]2O[C@H](C)C[C@H](N(C)C)[C@H]2O)[C@](C)(O)C[C@@H](C)[C@@H]2N[C@@H](COCCOC)O[C@@H]([C@H]2C)[C@]1(C)O,inactive

row,Structure (SMILES),Potency
1,Cn1c(=O)c2c(ncn2CCOC(=O)C(C)(C)Oc2ccc(Cl)cc2)n(C)c1=O,inactive
2,O=C(O)c1ccc(OCCn2ccnc2)cc1,inactive
3,CC1=C(/C=C/C(C)=C/C=C/C(C)=C/C=C/C=C(C)/C=C/C=C(C)/C=C/C2=C(C)C[C@@H](O)CC2(C)C)C(C)(C)C[C@H](O)C1,inactive
4,CO[C@@H]1[C@@H](O[C@@H]2O[C@H](C)[C@@H](O[C@H]3C[C@@](C)(O)[C@@H](OC(=O)CC(C)C)[C@H](C)O3)[C@H](N(C)C)[C@H]2O)[C@@H](CC=O)C[C@@H](C)[C@@H](O)/C=C/C=C/C[C@@H](C)OC(=O)C[C@H]1O,inactive
5,CCN(CC)CCOc1ccc2nc(N(C)C)sc2c1,inactive
6,COc1cc([C@@H]2c3cc4c(cc3C(O[C@@H]3O[C@@H]5COC(c6cccs6)O[C@H]5[C@H](O)[C@H]3O)C3COC(=O)[C@@H]32)OCO4)cc(OC)c1O (some centres undefined),inactive
7,COCC1=C(C(=O)OC(C)OC(=O)OC(C)C)N2C(=O)[C@@H](NC(=O)/C(=N\OC)c3csc(N)n3)[C@H]2SC1 (some centres undefined),inactive
8,CC1=C(/C=C/C(C)=C/C=C/C(C)=C/C=C/C=C(C)/C=C/C=C(C)/C=C/C2=C(C)C(=O)CCC2(C)C)C(C)(C)CCC1=O,inactive
9,CCC(=O)O[C@]1(C(=O)CCl)[C@@H](C)C[C@H]2[C@@H]3C[C@H](F)C4=CC(=O)C=C[C@]4(C)[C@@]3(F)[C@@H](O)C[C@@]21C,inactive
10,CC[C@H](C)CCCCC(=O)N[C@@H](CCN)C(=O)N[C@H](C(=O)N[C@@H](CCN)C(=O)N[C@H]1CCNC(=O)[C@H]([C@@H](C)O)NC(=O)[C@H](CCN)NC(=O)[C@H](CCN)NC(=O)[C@H](CC(C)C)NC(=O)[C@@H](CC(C)C)NC(=O)[C@H](CCN)NC1=O)[C@@H](C)O (X2-[Dab]T[Dab][Dab][Dab][dL]L[Dab][Dab]T; lactam 4-C),inactive
11,O=C(NCCNCC(O)COc1ccc(O)cc1)N1CCOCC1 (centres undefined),inactive
12,CC(C)CN(C[C@@H](O)[C@H](Cc1ccccc1)NC(=O)O[C@H]1CO[C@H]2OCC[C@H]21)S(=O)(=O)c1ccc(N)cc1,inactive
13,CCCCCCCCCCCCCCCCCC(=O)OCC(C)O (centres undefined),33.5 µM (active)
14,CC(NNC(=O)c1ccccc1)c1ccccc1 (centres undefined),inactive
15,CCC(=O)NS(=O)(=O)c1ccc(-c2c(-c3ccccc3)noc2C)cc1,inactive
16,CN(C(=O)CO)c1c(I)c(C(=O)NCC(O)CO)c(I)c(C(=O)NCC(O)CO)c1I (centres undefined),inactive
17,CC(C(=O)O)c1ccc(N2Cc3ccccc3C2=O)cc1 (centres undefined),inactive
